According to PubChem BioAssay (Tox21):
Results filed as inconclusive are left out. Calls of active or inactive are those of the source. Unless noted, calls come from the whole dose curve.

Assays:
[1] = Nuclear factor erythroid 2-related factor 2/antioxidant responsive element (Nrf2/ARE) small molecule agonists: qHTS cell viability counter screen in human keratinocytes (AID 1919968; active = well fitted curve in the direction sought with a large enough effect in the repeat runs; an effect the other way counts as inactive or inconclusive; note: nearly all actives have a fitted effect of over 55% in size)
In short: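 CellTiter-Fluor fluorescence, read 1 h after reagent, gave viability in the same wells as the ARE-luciferase assay. KeratinoSens cells (1,500/well) had 23 h compound exposure at 37 C/5% CO2 following 5 h plating.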

[2] = target: KiSS-1 receptor (Homo sapiens) (UniProt Q969F8); assay: Human kisspeptin (KISS1R) small molecule agonists, calcium flux assay in KISS1R-HEK293 cells (AID 1920064; active = well fitted curve in the direction sought with a large enough effect in the repeat runs; an effect the other way counts as inactive or inconclusive)
Chain of KiSS-1 receptor (Homo sapiens) (Q969F8 whole entry, looked up): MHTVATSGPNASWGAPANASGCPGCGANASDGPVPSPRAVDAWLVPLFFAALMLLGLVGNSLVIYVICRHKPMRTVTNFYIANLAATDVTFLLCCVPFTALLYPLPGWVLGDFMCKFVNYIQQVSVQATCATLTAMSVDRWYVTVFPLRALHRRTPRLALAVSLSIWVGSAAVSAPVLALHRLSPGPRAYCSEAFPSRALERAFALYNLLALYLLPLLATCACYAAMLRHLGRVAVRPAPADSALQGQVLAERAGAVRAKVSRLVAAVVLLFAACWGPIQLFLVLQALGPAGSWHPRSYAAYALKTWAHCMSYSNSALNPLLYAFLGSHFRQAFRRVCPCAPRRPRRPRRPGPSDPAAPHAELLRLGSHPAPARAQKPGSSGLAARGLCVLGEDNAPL
In short: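 Agonist mode: intracellular calcium rise tracked at 1 s intervals over 3 min (480/540 nm) immediately after compound addition to dye-loaded KISS1R-HEK293 stable cells. Each compound tested at 15 concentrations in triplicate.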

[3] = p53 small molecule agonists, cell-based qHTS assay with human liver microsomes (AID 1963577);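 note: p53 response element beta-lactamase reporter cells with liver microsomes plus NADPH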
In short: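 Metabolically competent format: test substances, human liver microsomes and NADPH (both 0.5 mg/mL final) incubated with p53RE-bla cells 16 h at 37 C. Beta-lactamase reporter signal then quantified by fluorescence.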

[4] = p53 small molecule agonists, cell-based qHTS assay with rat liver microsomes (AID 1963578)
In short: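 Each plate received p53RE-bla cells, then compound, then rat liver microsomes and NADPH (both 0.5 mg/mL final). Plates were held 16 h at 37 C, and beta-lactamase activity was detected with LiveBLAzer over 2 h.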

[5] = p53 small molecule agonists, cell-based qHTS assay with human liver microsomes: qHTS cell viability counter screen (AID 1963579); note: nearly all actives have a fitted effect of over 45% in size; note: potency is the fitted concentration of half-maximal effect
In short: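 Tox21 library compounds, delivered from DMSO stocks, were tested on p53RE-bla cells together with 0.5 mg/mL human liver microsomes and 0.5 mg/mL NADPH (final) over 16 h at 37 C; CellTiter-Glo luminescence served as the cytotoxicity measure.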

[6] = p53 small molecule agonists, cell-based qHTS assay with rat liver microsomes: qHTS cell viability counter screen (AID 1963580); note: nearly all actives have a fitted effect of over 45% in size
In short: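 Cytotoxicity counter screen: intracellular ATP measured by CellTiter-Glo luminescence in the same wells as the beta-lactamase reporter read, on HCT-116 p53RE-bla cells exposed 16 h at 37 C to compounds with rat liver microsomes and NADPH, each 0.5 mg/mL final.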

[7] = p53 small molecule agonists, cell-based qHTS assay: qHTS cell viability counter screen (AID 1963581); note: nearly all actives have a fitted effect of over 45% in size
In short: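 Counter screen read by CellTiter-Glo luminescence (ATP content, 30 min at room temperature), run in the same wells as the beta-lactamase reporter read. HCT-116 p53RE-bla cells saw compounds for 16 h at 37 C.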

[8] = target: 5-hydroxytryptamine receptor 2A (Homo sapiens) (UniProt P28223); assay: 5-hydroxytryptamine receptor 2A (HTR2A) small molecule antagonists, cell-based qHTS assay (AID 1963586); note: nearly all actives have a fitted effect of over 45% in size; note: potency is the fitted concentration of half-maximal effect
Chain of 5-hydroxytryptamine receptor 2A (Homo sapiens) (P28223 whole entry, looked up): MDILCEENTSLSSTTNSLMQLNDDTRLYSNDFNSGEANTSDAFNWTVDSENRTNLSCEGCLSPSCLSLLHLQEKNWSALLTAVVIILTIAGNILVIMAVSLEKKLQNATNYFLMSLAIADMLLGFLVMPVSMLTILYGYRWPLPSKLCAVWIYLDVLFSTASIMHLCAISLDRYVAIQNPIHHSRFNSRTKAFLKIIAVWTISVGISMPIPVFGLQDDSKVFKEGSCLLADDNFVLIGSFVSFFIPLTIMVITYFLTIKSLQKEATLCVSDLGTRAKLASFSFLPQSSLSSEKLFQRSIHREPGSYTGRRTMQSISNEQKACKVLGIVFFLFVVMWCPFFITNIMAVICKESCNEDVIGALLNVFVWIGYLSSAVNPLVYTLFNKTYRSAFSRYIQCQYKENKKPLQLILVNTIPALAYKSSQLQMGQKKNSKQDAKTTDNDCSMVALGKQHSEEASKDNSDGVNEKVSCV
In short: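 CHO cells stably expressing human HTR2A were plated for 18 h at 37 C, then loaded with calcium dye for 1 h. Compounds were preincubated 5 min at room temperature before DOI (4 nM solution) was added. Kinetic fluorescence was read for 3 min.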

[9] = target: Muscarinic acetylcholine receptor M1 (Homo sapiens) (UniProt P11229); assay: Cholinergic receptor muscarinic 1 (CHRM1) small molecule antagonists, cell-based qHTS assay (AID 1963588); note: nearly all actives have a fitted effect of over 40% in size; note: potency is the fitted concentration of half-maximal effect
Chain of Muscarinic acetylcholine receptor M1 (Homo sapiens) (P11229 whole entry, looked up): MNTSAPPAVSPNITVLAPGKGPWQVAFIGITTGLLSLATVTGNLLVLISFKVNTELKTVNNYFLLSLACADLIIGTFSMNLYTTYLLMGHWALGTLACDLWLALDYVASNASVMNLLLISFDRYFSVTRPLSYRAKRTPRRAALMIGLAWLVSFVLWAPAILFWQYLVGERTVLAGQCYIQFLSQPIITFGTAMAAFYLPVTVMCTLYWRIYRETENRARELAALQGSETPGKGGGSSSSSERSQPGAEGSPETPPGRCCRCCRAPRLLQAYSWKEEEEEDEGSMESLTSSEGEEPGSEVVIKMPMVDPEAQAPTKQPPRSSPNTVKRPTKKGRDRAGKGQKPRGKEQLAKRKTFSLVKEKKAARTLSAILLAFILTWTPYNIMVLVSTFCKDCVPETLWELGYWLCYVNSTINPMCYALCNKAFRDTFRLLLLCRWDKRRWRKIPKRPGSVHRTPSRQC
In short: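 Compounds were tested at 15 concentrations in three independent runs. Dye-loaded CHRM1-CHO cells were exposed 5 min at room temperature before stimulation by acetylcholine added at 50nM. Intracellular calcium was read kinetically on FDSS for 3 min.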

[10] = target: Muscarinic acetylcholine receptor M1 (Homo sapiens) (UniProt P11229); assay: Cholinergic receptor muscarinic 1 (CHRM1) small molecule agonists, cell-based qHTS assay (AID 1963589); note: nearly all actives have a fitted effect of over 35% in size
In short: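 Agonist-mode calcium-flux screen: compounds at 15 concentrations, three independent runs, were pin-transferred onto dye-loaded human CHRM1-CHO cells. Fluorescence was then recorded kinetically every second over minutes.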

[11] = target: Beta-2 adrenergic receptor (Homo sapiens) (UniProt P07550); assay: Adrenergic beta2 receptor (ADRB2) small molecule agonists, cell-based qHTS assay (AID 1963593); note: potency is the fitted concentration of half-maximal effect;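 for activation: CHO cells stably overexpressing human ADRB2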
Chain of Beta-2 adrenergic receptor (Homo sapiens) (P07550 whole entry, looked up): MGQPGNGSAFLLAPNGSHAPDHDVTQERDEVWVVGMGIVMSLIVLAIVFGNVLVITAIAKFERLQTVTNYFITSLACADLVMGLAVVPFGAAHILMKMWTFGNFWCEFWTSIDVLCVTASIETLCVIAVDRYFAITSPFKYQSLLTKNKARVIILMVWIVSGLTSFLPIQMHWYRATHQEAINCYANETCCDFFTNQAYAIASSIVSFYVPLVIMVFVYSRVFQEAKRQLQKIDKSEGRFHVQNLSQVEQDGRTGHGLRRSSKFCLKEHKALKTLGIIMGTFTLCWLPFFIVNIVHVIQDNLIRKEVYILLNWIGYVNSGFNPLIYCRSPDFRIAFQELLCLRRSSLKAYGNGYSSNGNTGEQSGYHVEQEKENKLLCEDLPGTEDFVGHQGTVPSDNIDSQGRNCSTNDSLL
In short: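 CHO cells stably over-expressing ADRB2 were plated overnight at 37C, then dosed with compounds plus a stimulation mix containing 100uM IBMX and 25uM Ro-20-1724 for 0.5hr at room temperature. cAMP was measured by HTRF competition, 1hr.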

[12] = target: D(2) dopamine receptor (Homo sapiens) (UniProt P14416); assay: Dopamine D2 receptor (DRD2) small molecule agonists, cell-based qHTS assay (AID 1963594); note: nearly all actives have a fitted effect of over 35% in size
Chain of D(2) dopamine receptor (Homo sapiens) (P14416 whole entry, looked up): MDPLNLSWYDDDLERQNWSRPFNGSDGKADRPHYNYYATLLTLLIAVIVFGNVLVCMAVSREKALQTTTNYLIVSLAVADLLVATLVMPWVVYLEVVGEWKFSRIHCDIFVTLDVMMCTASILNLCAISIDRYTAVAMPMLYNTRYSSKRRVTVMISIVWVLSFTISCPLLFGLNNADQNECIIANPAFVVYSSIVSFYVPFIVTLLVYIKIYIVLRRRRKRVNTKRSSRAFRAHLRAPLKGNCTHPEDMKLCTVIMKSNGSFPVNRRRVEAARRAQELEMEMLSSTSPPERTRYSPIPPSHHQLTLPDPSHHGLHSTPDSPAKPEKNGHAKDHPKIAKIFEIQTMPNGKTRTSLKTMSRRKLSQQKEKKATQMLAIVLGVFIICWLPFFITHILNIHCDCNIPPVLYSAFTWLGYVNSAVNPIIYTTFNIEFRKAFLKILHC
In short: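 HEK293 cells stably expressing human DRD2, pre-treated with PDE inhibitor Ro20-1724 (0.1 mM final) and compound 10 min at room temperature, then stimulated with NKH477 (200nM […]) for 30 min. cAMP read by HTRF (665/620 nm).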

[13] = target: D(2) dopamine receptor (Homo sapiens) (UniProt P14416); assay: Dopamine D2 receptor (DRD2) small molecule antagonists, cell-based qHTS assay (AID 1963595; active = well fitted inhibition curve with a large enough effect in the signal ratio in the repeat runs, with a control signal flat; the % refers to the signal ratio; note: potency is the fitted concentration of half-maximal effect)
In short: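 Antagonism was scored as restored cAMP in HEK293-DRD2 cells. These cells were stimulated with 200 nM NKH477 and 12 nM quinpirole for 30 min at room temperature, in the presence of 0.1 mM Ro20-1724.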

[14] = G protein-coupled receptor (GPCR) small molecule agonists, calcium flux assay: HEK293 wild type cell line counter screen (AID 1920065)
In short: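 Calcium flux counter screen: compound added in agonist mode at 15 concentrations in triplicate to dye-loaded parental HEK293 cells. Fluorescence (480/540) read kinetically for 3 min; ATP served as positive control.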

[15] = p53 small molecule agonists, cell-based qHTS assay (AID 1963582; active = well fitted activation curve with a large enough effect in the signal ratio in the repeat runs, not every such curve was filed as active; the % refers to the signal ratio)
In short: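 Read-out is beta-lactamase FRET fluorescence after 2 h at room temperature with LiveBLAzer B/G substrate. p53 response element-bla cells were treated 16 h at 37 C with compounds in DMSO, added 5 h after seeding.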

[16] = target: 5-hydroxytryptamine receptor 2A (Homo sapiens) (UniProt P28223); assay: 5-hydroxytryptamine receptor 2A (HTR2A) small molecule agonists, cell-based qHTS assay (AID 1963587); note: nearly all actives have a fitted effect of over 30% in size
In short: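 CHO cells stably expressing human HTR2A, plated 18 h, loaded with calcium dye 1 h at 37 C. Agonist mode: compounds added and intracellular calcium fluorescence recorded kinetically for 2 min at 1 sec intervals.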

[17] = cAMP Responsive Elements (CRE) small molecule agonists, cell-based qHTS assay (AID 1963590)
In short: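 Agonist mode: compound added to CRE-bla HEK 293T cells (2,000/well, 18 h after plating) for 3 h at 37 C/5% CO2. Reporter activity detected via FRET beta-lactamase substrate, 2 h room-temperature loading.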

[18] = cAMP Responsive Elements (CRE) small molecule antagonists, cell-based qHTS assay (AID 1963591; active = well fitted inhibition curve with a large enough effect in the signal ratio in the repeat runs, not every such curve was filed as active; the % refers to the signal ratio)
In short: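 Antagonist mode: compounds are added alongside the adenylyl cyclase activator NKH477 (0.25 uM final) to CRE-bla HEK293T cells for 3 h. LiveBLAzer FRET substrate, 2 h at room temperature, reports bla expression.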

[19] = target: Beta-2 adrenergic receptor (Homo sapiens) (UniProt P07550); assay: Adrenergic beta2 receptor (ADRB2) small molecule antagonists, cell-based qHTS assay (AID 1963592); note: series mostly up to about 92 µM; nearly all actives have a fitted effect of over 50% in size
In short: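 Assay format: CHO-ADRB2 cells, 18-20hr seeding at 37C/5% CO2, then compound plus 1nM isoproterenol agonist mix for 0.5hr RT. Homogeneous time-resolved fluorescence cAMP detection after 1hr, expressed as 665/615 nm ratio.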

[20] = target: Gonadotropin-releasing hormone receptor (Homo sapiens) (UniProt P30968); assay: Human gonadotropin-releasing hormone receptor (GnRHR) small molecule agonists, calcium flux assay in GnRHR-HEK293 cells (AID 1920063); note: nearly all actives have a fitted effect of over 35% in size
Chain of Gonadotropin-releasing hormone receptor (Homo sapiens) (P30968 whole entry, looked up): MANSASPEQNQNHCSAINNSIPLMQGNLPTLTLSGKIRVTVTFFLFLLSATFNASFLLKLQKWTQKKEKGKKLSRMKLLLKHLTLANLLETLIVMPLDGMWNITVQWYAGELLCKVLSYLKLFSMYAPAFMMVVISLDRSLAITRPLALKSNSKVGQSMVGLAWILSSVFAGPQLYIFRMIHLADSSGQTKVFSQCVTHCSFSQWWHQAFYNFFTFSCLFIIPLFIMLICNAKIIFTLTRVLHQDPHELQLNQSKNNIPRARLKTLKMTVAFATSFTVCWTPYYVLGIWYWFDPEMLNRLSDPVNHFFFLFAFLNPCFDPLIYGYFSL
In short: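 Agonist mode: compounds at 15 concentrations, in triplicate, went onto calcium dye-loaded GnRHR-HEK293 cells. Intracellular calcium was then followed as 480/540 nm fluorescence at 1 s intervals over 3 min.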
% is set by controls: 0 for no effect and ±100 for the full control effect.

Cc1ccc(C(=O)Oc2ccc(C(O)CNC(C)(C)C)cc2OC(=O)c2ccc(C)cc2)cc1 (stereo not given)
active: Potency [5] 397 nM | Potency [11] 84.1 nM | Potency [13] 841 nM
inactive: Potency [1] | outcome [2] | Potency [3] | Potency [4] | Potency [6] | Potency [7] | Potency [8] | Potency [9] | Potency [10] | Potency [12]

CCC(C)(CCCC(C)C)OC(C)=O (stereo not given)
inactive: Potency [1] | outcome [2] | outcome [14] | Potency [3] | Potency [5] | Potency [6] | Potency [7] | Potency [15] | Potency [8] | Potency [16] | Potency [10] | Potency [17] | Potency [18] | Potency [19] | Potency [12] | Potency [13]

COC(=O)[C@@H]1[C@H]2C[C@H]3c4[nH]c5ccccc5c4CCN3C[C@@H]2CC[C@@H]1O
active: Potency [13] 23700 nM
inactive: Potency [1] | outcome [2] | outcome [14] | Potency [3] | Potency [5] | Potency [6] | Potency [7] | Potency [15] | Potency [17] | Potency [11] | Potency [12]

O=C(COCCOCCOCC(=O)Nc1c(I)cc(I)c(C(=O)O)c1I)Nc1c(I)cc(I)c(C(=O)O)c1I
inactive: Potency [1] | outcome [2] | outcome [14] | Potency [3] | Potency [5] | Potency [6] | Potency [7] | Potency [15] | Potency [8] | Potency [16] | Potency [9] | Potency [10] | Potency [17] | Potency [18] | Potency [19] | Potency [13]

c1ccc(CN(CC2=NCCN2)c2ccccc2)cc1
inactive: Potency [1] | outcome [2] | Potency [4] | Potency [5] | Potency [6] | Potency [7] | Potency [15] | Potency [9] | Potency [10] | Potency [17] | Potency [18] | Potency [12] | Potency [13]

CCCCCCCCCC[N+](C)(C)[O-]
inactive: Potency [1] | outcome [14] | Potency [3] | Potency [4] | Potency [5] | Potency [6] | Potency [15] | Potency [8] | Potency [9] | Potency [10] | Potency [17] | Potency [18] | Potency [19] | Potency [11] | Potency [12] | Potency [13]

CO[Si](CCC1CCC2OC2C1)(OC)OC (stereo not given)
inactive: Potency [1] | outcome [2] | Potency [3] | Potency [4] | Potency [5] | Potency [7] | Potency [15] | Potency [8] | Potency [16] | Potency [9] | Potency [10] | Potency [17] | Potency [18] | Potency [19] | Potency [12] | Potency [13]

CC(C)Oc1ccccc1O
inactive: Potency [1] | outcome [14] | Potency [3] | Potency [4] | Potency [5] | Potency [6] | Potency [15] | Potency [8] | Potency [16] | Potency [9] | Potency [10] | Potency [18] | Potency [11] | Potency [13]

O=C(CCC1CCN(Cc2ccccc2)CC1)c1ccc2c(c1)NCCCC2
inactive: Potency [1] | outcome [14] | Potency [3] | Potency [4] | Potency [5] | Potency [6] | Potency [7] | Potency [15] | Potency [10] | Potency [17] | Potency [19] | Potency [12]
active: Potency [8] 2590 nM | Potency [9] 3260 nM

Cc1c[nH]c2ccccc12
inactive: Potency [1] | outcome [2] | outcome [14] | Potency [3] | Potency [4] | Potency [6] | Potency [7] | Potency [8] | Potency [16] | Potency [9] | Potency [10] | Potency [17] | Potency [18] | Potency [19] | Potency [11] | Potency [13]

C/C=C/C(=O)CC
inactive: activity change, negative = cytotoxicity [1] -0.853% [at 19 µM] | activation [2] -0.292% [at 15.8 µM] | activation [14] 0.719% [at 11.8 µM] | activation [3] -15.9% [at 13.5 µM] | activation [4] -0.406% [at 13.6 µM] | activity change, negative = cytotoxicity [7] 7.07% [at 13.5 µM] | activation [15] -2.81% [at 13.5 µM] | activity, negative = inhibition [8] 10.6% [at 12.7 µM] | activation [16] -1.41% [at 15.9 µM] | activity, negative = inhibition [9] 37.8% [at 12.6 µM] | activation [10] 0.129% [at 15.8 µM] | activity change, negative = inhibition [18] 1.47% [at 18.9 µM] | activity change, negative = inhibition [19] 3.38% [at 19 µM] | activation [12] -9.38% [at 19 µM] | activity change, negative = inhibition [13] 0.284% [at 18.9 µM]

CCOC(=O)Nc1ccc(NCc2ccc(F)cc2)nc1N
inactive: Potency [1] | outcome [2] | Potency [3] | Potency [4] | Potency [5] | Potency [6] | Potency [7] | Potency [8] | Potency [16] | Potency [9] | Potency [10] | Potency [17] | Potency [13]

CNS(=O)(=O)CCc1ccc2[nH]cc(C3CCN(C)CC3)c2c1
inactive: Potency [1] | Potency [20] | outcome [2] | outcome [14] | Potency [3] | Potency [4] | Potency [5] | Potency [6] | Potency [7] | Potency [15] | Potency [16] | Potency [9] | Potency [10] | Potency [18] | Potency [12] | Potency [13]

NC(=O)NS(=O)(=O)c1ccc(N)cc1
inactive: Potency [1] | Potency [20] | outcome [2] | outcome [14] | Potency [3] | Potency [4] | Potency [5] | Potency [6] | Potency [7] | Potency [15] | Potency [16] | Potency [9] | Potency [18] | Potency [19] | Potency [11] | Potency [12] | Potency [13]

CCCCCc1ccco1
inactive: Potency [1] | Potency [20] | outcome [2] | outcome [14] | Potency [3] | Potency [4] | Potency [5] | Potency [6] | Potency [7] | Potency [15] | Potency [8] | Potency [16] | Potency [10] | Potency [17] | Potency [18] | Potency [19] | Potency [11] | Potency [12] | Potency [13]

CC(C)C[P+](C)(CC(C)C)CC(C)C
inactive: Potency [1] | Potency [20] | outcome [2] | outcome [14] | Potency [3] | Potency [4] | Potency [5] | Potency [6] | Potency [7] | Potency [15] | Potency [8] | Potency [16] | Potency [9] | Potency [10] | Potency [17] | Potency [18] | Potency [19] | Potency [12] | Potency [13]
